# A selection: hits, their analogues and other compounds. The true share with any hit is near 3.4%.
# TEAD-YAP block = TEAD-YAP interaction inhibition | HEK-TIYL cells, TEAD-Gal4/YAP UAS-luciferase luminescence | actives 1.4% (n = 640,000) | inhibition, % at 9.12 µM; in the data active means inhibition above about 32%;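 further: 0% = median of test compound wells and 100% = reference inhibitor wells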
# GPR151 ag = activates the human receptor GPR151. PathHunter beta-arrestin GPR151 cells, luminescence. activation, % at 11.2 µM. actives 1% (n = 650,000). AID 1508602; in the data active means activation above about 4.9%;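 further: 0% = median of compound wells and 100% = cells with positive control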
# MITF primary = inhibitors of human MITF | O75030 | AlphaScreen MITF homodimerization, bead proximity signal | inhibition, % at 2.6 µM | actives 0.91% (n = 650,000) | AID 1259374; in the data active means inhibition above about 50%;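 further: 0% = vehicle wells with protein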
# Target sequence (O75030 whole entry, looked up): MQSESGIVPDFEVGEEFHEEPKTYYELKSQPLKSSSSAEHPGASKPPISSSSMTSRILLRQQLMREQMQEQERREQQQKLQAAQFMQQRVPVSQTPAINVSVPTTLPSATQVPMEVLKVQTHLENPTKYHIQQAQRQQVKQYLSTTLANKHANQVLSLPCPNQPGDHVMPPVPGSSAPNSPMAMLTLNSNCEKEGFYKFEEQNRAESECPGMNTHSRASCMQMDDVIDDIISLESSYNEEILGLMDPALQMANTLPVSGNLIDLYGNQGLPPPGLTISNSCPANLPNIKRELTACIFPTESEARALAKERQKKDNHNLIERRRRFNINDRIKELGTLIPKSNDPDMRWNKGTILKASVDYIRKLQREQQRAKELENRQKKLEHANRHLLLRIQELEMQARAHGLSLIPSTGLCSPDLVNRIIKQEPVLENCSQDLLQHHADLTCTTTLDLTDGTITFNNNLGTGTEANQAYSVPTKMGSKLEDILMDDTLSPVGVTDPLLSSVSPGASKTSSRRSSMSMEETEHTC
# FBW7 act = human FBW7 E3 ligase activation, primary screen. Q969H0. AlphaScreen FBW7–phospho-cyclin E peptide binding, activator screen. normalized activity (activation), % at 26.1 µM. actives 0.13% (n = 650,000); in the data active means normalized activity above about 1.9%;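 further: purified mutant Fbw7 with reduced substrate affinity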
# The depositor's hits bear a star.
SMILES,TEAD-YAP block,GPR151 ag,MITF primary,FBW7 act
Cc1csc(SCC(=O)NCC2Cc3cc(-c4nc(C)cnc4C)ccc3O2)n1 (configuration not stated),10,-1,9,0
CCOC(=O)c1ccc(NC(=O)c2sc(N)c(C(=O)OCC)c2C)cc1,61*,2,-4,0
COC(=O)COc1cccc2c1ccc1c3c(c(=O)oc12)CCCC3,0,0,6,0
Oc1ccc(CCNc2nc(Nc3ccccc3)nc3c2ncn3-c2ccsc2)cc1,38*,0,-113,0
Nc1c(C(=O)c2ccc(Cl)cc2)sc2nc3c(c(-c4ccco4)c12)CCC3,1,1,-5,0
O=C(O)CCCN(Cc1ccc(Cl)cc1)S(=O)(=O)c1ccc(Br)cc1,-3,-1,8,0
c1cc(-n2cnc(N3CCOCC3)n2)ccc1Nc1ncc2ccc(-c3cn[nH]c3)cc2n1,96*,0,18,1
Cc1cc(S(=O)(=O)NCc2ccc(F)cc2)ccc1-n1cnnn1,-3,-1,3,0
COc1ccc(CNC(=O)CSc2nc3cc(OC)c(OC)cc3cc2C#N)cc1,-18,1,-6,0
Cc1cccc(-n2ncc3c(Nc4c(C)cc(C)cc4C)ncnc32)c1,57*,1,7,0
CNC(=S)Nc1ccc(Nc2ccccc2OC)cc1,-4,1,1,0
N#Cc1ccc(NC(=O)c2cc([N+](=O)[O-])ccc2Sc2nnnn2-c2ccccc2)cc1,-8,3,-6,0
CC1=NN(c2cccc(F)c2)C(=O)C1,3,-1,-9,-1
Cn1c(NC(=O)c2ccc(Cl)c(Cl)c2)nc2ccccc21,-20,0,22,0
CC(COc1ccccc1)OC(=O)c1ccc(Cl)c(S(=O)(=O)N2CCOCC2)c1 (configuration not stated),-3,0,12,0
O=C(c1ccco1)c1coc2ccc(Cl)cc2c1=O,-7,-1,2,0
O=C(Nc1cccc(N2CCC(NCc3cccc(-n4cccn4)c3)CC2)c1)C1CC1,10,-1,-2,0
COc1ccccc1N1CCN(c2ncc(C(=O)Nc3cc(OC)c(OC)c(OC)c3)c3ccccc23)CC1,56*,-1,8,0
COC(=O)C(C)Sc1ccc2nnc(-c3cccnc3)n2n1 (configuration not stated),-10,-2,1,0
CCCNc1nc(-c2ccc(C(N)=O)cc2)nc2c1ncn2-c1ccsc1,52*,-1,7,0
COc1ccc(S(=O)(=O)Nc2cc(C)ccc2OC)cc1,58*,0,1,0
CCOC(=O)c1[nH]c(C)c(C(=O)N2CC(C)CC(C)C2)c1C (configuration not stated),44*,-1,-2,0
O=C(NCCN1CCOCC1)c1cccc(C(=O)NCCN2CCOCC2)c1,2,0,-7,0
CCOC(=O)c1c(N2C(=O)CCC2=O)sc2c1CCC(C)C2 (configuration not stated),4,1,10,0
O=C(O)c1ccc(N2N=C(c3ccccc3)/C(=C\c3cccc([N+](=O)[O-])c3O)C2=O)cc1,-13,-2,8,0
SMILES,TEAD-YAP block,GPR151 ag,MITF primary,FBW7 act
CN1CCCCC1C(=O)N/N=C/c1c(O)ccc2ccccc12 (configuration not stated),78*,2,84*,0
COc1cc(CN2CCN(c3ccccc3)CC2)cc(OC)c1OC,2,-1,43,0
COc1ccnc(N2CCN(c3ccc4cccc(-c5ccsc5)c4n3)CC2)n1,16,-1,16,1
O=C(CN1C(=O)C2C3C=CC(C3)C2C1=O)Nc1c2ccccc2nc2ccccc12 (configuration not stated),72*,0,4,0
CC(C)N1CCc2c(sc(NC(=O)Cc3ccccc3)c2C(N)=O)C1,-14,0,2,1
COc1ccnc(N2CCC(Oc3ccc(-c4ccc(N(C)C)nc4)cc3)CC2)n1,61*,1,0,0
O=[N+]([O-])c1cccc2ccc(N3CCOCC3)nc12,-14,-1,12,0
Cc1cc(C)c(-n2c(C)cc(/C=C3/NC(=O)NC3=O)c2C)c(C)c1,-5,1,-2,0
Cc1ccc(-c2c(Nc3cccc(F)c3)c(=O)c2=O)cc1,50*,0,9,0
N#Cc1cc2c(nc1SC1CC(=O)N(c3ccccc3)C1=O)CCCCC2 (configuration not stated),-19,-1,0,0
Cc1ccc(/C=C2\SC(=S)N(CCCC(=O)O)C2=O)o1,53*,0,31,0
COc1cc(SC)ccc1C(=O)Nc1nc2c(s1)C(=O)CC(C)(C)C2,-22,-2,13,1
CCOC(=O)c1[nH]c(=O)[nH]c1COC(=O)C(CCSC)NC(=O)c1ccccc1 (configuration not stated),-23,2,-7,0
CCOC(=O)c1c(C)[nH]c(C(=O)N/N=C\c2cccc(OC)c2)c1C,46*,1,-2,0
CCCNc1nc(Nc2ccc3ncccc3c2)nc2c1ncn2C(C)C,-9,-1,2,0
CCOC(=O)c1c(C)[nH]c(-c2csc(N)n2)c1C,32*,1,6,0
Cn1cc(-c2ccc3cnc(Nc4ccc(-n5cnc(-c6ccccn6)n5)cc4)nc3c2)cn1,96*,0,-2,0
O=c1[nH]c2ccccc2n1CCCN1CCCCC1,-2,1,-5,0
CCOc1cccc(/C=N/NC(=O)c2cccs2)c1O,50*,-2,39,0
COc1ccc(CCNc2cc(-c3ccccc3)ncn2)cc1,-5,0,5,1.9*
CCN1/C(=C/C(C)=C/c2sc3ccccc3[n+]2CCO)Sc2ccccc21,39*,-1,44,0
COc1ccc(-c2c(C)nn3c(NCc4cccnc4)cc(C)nc23)cc1,15,3,6,0
COc1ccc(C)cc1NC(=O)CSc1nc2cc3c(cc2cc1C#N)OCCO3,67*,0,5,0
CCOc1ccc(/C=C(/C#N)C(=O)Nc2ccc(O)cc2)cc1OC,-3,0,-5,0
O=C(CCc1nc2ccccc2s1)c1ccccc1,-18,0,18,2.0*
SMILES,TEAD-YAP block,GPR151 ag,MITF primary,FBW7 act
O=C(Nc1ccc2c(c1)CN(C(=O)CN1CCOC1=O)CC2)c1ccccc1Cl,3,0,-8,0
O=c1oc2cc(Br)c(O)c(Br)c2s1,-4,0,59*,-1
O=c1cc(-c2cc(O)c(O)c([C@@H]3O[C@H](CO)[C@@H](O)[C@H](O)[C@H]3O)c2)oc2cc(O[C@@H]3O[C@H](CO)[C@@H](O)[C@H](O)[C@H]3O)cc(O)c12,16,0,-16,0
O=C1OC(c2cccc(F)c2)=N/C1=C\c1ccccc1,36*,-7,-3,0
NC(=O)CN1CCCC1=Nc1ccccc1,0,-1,-4,0
COC(=O)c1sc(NC(=O)c2cccc(OC)c2)c(C(=O)OC)c1C,-1,-1,7,0
Nc1nc(NCCOc2ccccc2)cc(-c2ccccc2)n1,41*,1,19,0

# Bioassay records deposited in PubChem by The Scripps Research Institute Molecular Screening Center.
